The values that follow come from PMC11062922 (Nature Chemical Biology, 2023).

Read-outs that look alike come from different tables or passages of the source.

Common to all, as to set-up: species or system human, MV4-11 + K-562 + COLO205 + SK-N-BE2 + OVCAR-8
Experiment [1] deals with ABL1. To be noted: read-out: apparent Kd, n = 1.
Experiment [2] deals with ABL2. To be noted: read-out: apparent Kd, n = 1.
The subject of experiment [3] is BTK. To be noted: read-out: apparent Kd, n = 1.
Experiment [4] has as its system EPHB1. To be noted: read-out: apparent Kd, n = 1.
Experiment [5] relates to LCK. To be noted: read-out: apparent Kd, n = 1.
Experiment [6] has as its system MAP3K11. To be noted: read-out: apparent Kd, n = 1.
For experiment [7], the system named is PAK6. To be noted: read-out: apparent Kd, n = 1.
The subject of experiment [8] is RPS6KA3. The note with it: read-out: apparent Kd, n = 1.
Experiment [9] has as its system CIT. To be noted: read-out: apparent Kd; compound concentrations:100 nM and 1000 nM (sheet 'Samples'); n = 1.
The subject of experiment [10] is MAPK14. The note with it: read-out: apparent Kd, n = 1.
The subject of experiment [11] is MARK2. To be noted: read-out: apparent Kd, n = 1.
Experiment [12] has as its system AURKB. To be noted: read-out: apparent Kd, n = 1.
The test system of experiment [13] is NUAK2. The note with it: read-out: apparent Kd, n = 1.
The test system of experiment [14] is RPS6KB1. To be noted: read-out: apparent Kd, n = 1.
In experiment [15] the test system is PKN2. The note with it: read-out: apparent Kd, n = 1.
The test system of experiment [16] is CDC42BPB. The note with it: read-out: apparent Kd; compound concentrations:100 nM and 1000 nM (sheet 'Samples'); n = 1.
The test system of experiment [17] is PRKCA. The note with it: read-out: apparent Kd, n = 1.
Experiment [18] relates to CDK2. The note with it: read-out: apparent Kd; compound concentrations: 100 nM and 1000 nM (sheet 'Samples'), CATDS: 7.0892729990410901E-3; n = 1.
In experiment [19] the test system is IRAK3. To be noted: read-out: apparent Kd; compound concentrations: 100 nM and 1000 nM (sheet 'Samples'), CATDS: 1.44351207371401E-2; n = 1.
The mark [20] stands for this setting: compound concentrations:100 nM and 1000 nM (sheet 'Samples').

For the compound `Cl.Cl.NCC(C(=O)Nc1cc(Br)c(-c2ccnc3[nH]ccc23)s1)c1ccccc1.NCC(C(=O)Nc1cc(Br)c(-c2ccnc3[nH]ccc23)s1)c1ccccc1` (stereo not shown) [GSK1269851A], the potency estimated from few doses in experiment [1] (setting [20]) was 1040 nM; in experiment [2] (setting [20]), 433 nM; in experiment [3] (setting [20]) it was 638 nM; in [4] (setting [20]), 331 nM; in [5] (setting [20]) it was 519 nM; in experiment [6] (setting [20]), 2030 nM. The figures for the potency estimated from few doses in [7] (setting [20]) and in [8] (setting [20]) were 710 nM and 1840 nM, respectively.

As for `CC(C)N1CCC(n2cnc(-c3ccc(F)cc3)c2-c2ccnc(N)n2)CC1` [SB-223132], the potency estimated from few doses in [1] (setting [20]) is 1110 nM; in experiment [2] (setting [20]), 723 nM; in [3] (setting [20]) it was 842 nM; in experiment [9] it was 886 nM; in experiment [4] (setting [20]) it was 656 nM; in experiment [5] (setting [20]), 880 nM. Further, the potency estimated from few doses in experiment [10] (compound concentrations: 100 nM and 1000 nM (sheet 'Samples'), CATDS: 8.3649714811029202E-2) was 40 nM; in [11] (setting [20]) it was 1570 nM.

Regarding `CN1C[C@@H]2Cn3c(c(C4=C(c5cn(C)c6ccccc56)C(=O)NC4=O)c4ccccc43)C[C@H]2C1.Cl` [RO0320234-001], the potency estimated from few doses in experiment [1] (setting [20]) is 93.7 nM; in experiment [2] (setting [20]), 5.56 nM; in [12] (setting [20]), 444 nM; in experiment [3] (setting [20]), 86.7 nM; in experiment [4] (setting [20]), 10.4 nM; in experiment [5] (setting [20]), 134 nM. In addition, the potency estimated from few doses in experiment [13] (setting [20]) is 843 nM; in [7] (setting [20]) it was 111 nM; in experiment [8] (setting [20]), 2100 nM; in [14] (setting [20]), 86.4 nM.

On to `CCn1c(-c2nonc2N)nc2c(C#CCN)ncc(OCCCN)c21.O=C(O)C(F)(F)F` [GSK561866B], for which the potency estimated from few doses in experiment [15] (compound concentrations: 100 nM and 1000 nM (sheet 'Samples'), CATDS: 7.8850535448236003E-2) is 1510 nM; in [14] (compound concentrations: 100 nM and 1000 nM (sheet 'Samples'), CATDS: 9.0745453411211097E-2), 699 nM.

With `Clc1cc(Cl)cc(Nc2ccnc(Nc3cc(Cl)cc(Cl)c3)n2)c1` [GSK175726A], the potency estimated from few doses in experiment [1] (compound concentrations: 100 nM and 1000 nM (sheet 'Samples'), CATDS: 2.5998529843594201E-2) is 83.2 nM; in experiment [2] (compound concentrations: 100 nM and 1000 nM (sheet 'Samples'), CATDS: 0.155143101703651) it was 7.68 nM; in [12] (compound concentrations: 100 nM and 1000 nM (sheet 'Samples'), CATDS: 1.17744273258488E-2), 461 nM; in experiment [3] (compound concentrations: 100 nM and 1000 nM (sheet 'Samples'), CATDS: 2.6199359146872301E-2), 82.1 nM; in [4] (compound concentrations: 100 nM and 1000 nM (sheet 'Samples'), CATDS: 3.1891027827673897E-2), 60 nM; in [5] (compound concentrations: 100 nM and 1000 nM (sheet 'Samples'), CATDS: 2.0638344047220501E-2), 125 nM. In addition, the potency estimated from few doses in [7] (compound concentrations: 100 nM and 1000 nM (sheet 'Samples'), CATDS: 9.3443297736164402E-3) is 1060 nM; in experiment [8] (compound concentrations: 100 nM and 1000 nM (sheet 'Samples'), CATDS: 8.5170276758985107E-3) it was 1660 nM.

`NCCNS(=O)(=O)c1ccc(-c2ccnc3[nH]ccc23)cc1` [GSK977617A]: the potency estimated from few doses in [1] (setting [20]) is 681 nM; in [2] (setting [20]) it was 277 nM; in experiment [3] (setting [20]), 642 nM; in [16] it was 1700 nM; in experiment [4] (setting [20]), 463 nM; in [5] (setting [20]) it was 515 nM. Also, the potency estimated from few doses in [6] (setting [20]) is 1370 nM; in experiment [7] (setting [20]), 1310 nM; in experiment [15] (setting [20]) it was 1190 nM; in [17] (setting [20]), 1270 nM.

For `COc1ccc(Nc2ncc(C#N)c(Nc3ccccc3C(N)=O)n2)cc1N1CCN(C)CC1.Cl` [GSK1558669A], the potency estimated from few doses in experiment [1] (compound concentrations: 100 nM and 1000 nM (sheet 'Samples'), CATDS: 1.2086196789939699E-2) is 112 nM; in experiment [2] (compound concentrations: 100 nM and 1000 nM (sheet 'Samples'), CATDS: 8.4087803089845196E-3) it was 334 nM; in experiment [12] (compound concentrations: 100 nM and 1000 nM (sheet 'Samples'), CATDS: 1.8083134151289901E-2) it was 45.1 nM; in [3] (compound concentrations: 100 nM and 1000 nM (sheet 'Samples'), CATDS: 6.7250041234510503E-3), 871 nM; in experiment [18] it was 671 nM; in experiment [19], 72.7 nM. Besides, the potency estimated from few doses is 72.7 nM in experiment [5] (compound concentrations: 100 nM and 1000 nM (sheet 'Samples'), CATDS: 1.44418733031309E-2); 20.5 nM in experiment [6] (compound concentrations: 100 nM and 1000 nM (sheet 'Samples'), CATDS: 2.8050644020512099E-2); 289 nM in [11] (compound concentrations: 100 nM and 1000 nM (sheet 'Samples'), CATDS: 8.7535455285316904E-3); 33.3 nM in experiment [13] (compound concentrations: 100 nM and 1000 nM (sheet 'Samples'), CATDS: 2.1181549202491899E-2); 1220 nM in experiment [17] (compound concentrations: 100 nM and 1000 nM (sheet 'Samples'), CATDS: 6.3313527827085804E-3); 110 nM in experiment [8] (compound concentrations: 100 nM and 1000 nM (sheet 'Samples'), CATDS: 1.2141837427484699E-2). Further, the potency estimated from few doses in [14] (compound concentrations: 100 nM and 1000 nM (sheet 'Samples'), CATDS: 6.0370811384274602E-3) was 1680 nM.

In the case of `Cl.Nc1c(C(=O)c2cccc(C#CCN3CCCCC3)c2)cnn1-c1ccc(F)cc1` [RO1154461-001], the potency estimated from few doses in experiment [1] (compound concentrations: 100 nM and 1000 nM (sheet 'Samples'), CATDS: 1.29854856136426E-2) is 806 nM; in experiment [2] (compound concentrations: 100 nM and 1000 nM (sheet 'Samples'), CATDS: 1.9255632348685402E-2), 323 nM; in experiment [3] (compound concentrations: 100 nM and 1000 nM (sheet 'Samples'), CATDS: 1.2670518401124599E-2) it was 863 nM; in experiment [4] (compound concentrations: 100 nM and 1000 nM (sheet 'Samples'), CATDS: 2.02427776556733E-2), 292 nM; in [5] (compound concentrations: 100 nM and 1000 nM (sheet 'Samples'), CATDS: 1.3782974497271E-2), 687 nM; in experiment [13] (compound concentrations: 100 nM and 1000 nM (sheet 'Samples'), CATDS: 1.07977981674066E-2), 1430 nM. Besides, the potency estimated from few doses in experiment [7] (compound concentrations: 100 nM and 1000 nM (sheet 'Samples'), CATDS: 1.2359364494815299E-2) is 927 nM.

With `Cc1cccc(-c2nc(Nc3ccncc3)c3sccc3n2)n1` [GW869641X], in experiment [9], the potency estimated from few doses is 1100 nM.

Take `CCn1c(-c2nonc2N)nc2c(C#CC(C)(C)O)nc(OC[C@@H](N)c3ccccc3)cc21` [GSK938890A]: the potency estimated from few doses in experiment [7] (compound concentrations: 100 nM and 1000 nM (sheet 'Samples'), CATDS: 9.3701498593083701E-2) is 129 nM.

As for `Cc1ccc2c(-c3ccncc3)c(-c3ccc(F)cc3)nn2c1.Cl` [GW461484A], the potency estimated from few doses was 1220 nM in experiment [1] (setting [20]); 571 nM in experiment [2] (setting [20]); 801 nM in experiment [3] (setting [20]); 2120 nM in [9]; 384 nM in experiment [4] (setting [20]); 730 nM in experiment [5] (setting [20]). Moreover, the potency estimated from few doses was 465 nM in [10] (setting [20]) and 1950 nM in experiment [8] (setting [20]).
